These results are taken from PubChem BioAssay (EPA / NIEHS).

Active and inactive are the calls of the source. The calls were made as follows: active = hit-call score of the fitted dose curve at least 0.9, where 1 is the maximum; inactive = score below 0.9.

A short description of test [1]: BSK_3C_VCAM1: BioMAP Diversity Plus: 3C Assay for Vascular cell adhesion molecule 1 (VCAM1) Biomarker Activity (AID 2282999). The conditions noted are these: BioMAP 3C HUVEC, VCAM1 ELISA, cytokine-stimulated; actives raise or lower the signal. The method, boiled down:
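Human umbilical vein endothelial cells were dosed with compound for 24 h, after which cell-surface VCAM-1 was quantified by ELISA. Bidirectional curve fitting used DMSO as negative control and activity baseline.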

Read-out in test [2]: Intercellular Adhesion Molecule 1 (ICAM1), ICAM1 (gene 3383)
The test is described as follows: BSK_3C_ICAM1: BioMAP Diversity Plus: 3C Assay for Intercellular Adhesion Molecule 1 (ICAM1) Biomarker Activity (AID 2283003). The conditions noted are these: primary human endothelial cells (HUVEC); actives raise or lower the signal. Summed up: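 HUVEC primary cells stimulated under 3C conditions; ICAM1 measured by ELISA 24 h after compound dosing. Curves fitted bidirectionally against the DMSO baseline. Overt cytotoxicity checked by SRB staining of parallel cultures.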

A short description of test [3]: BSK_3C_Proliferation: Cell Proliferation Assessment in the BioMAP Diversity Plus: 3C Assay (AID 2283006).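 As to AC50: potency may reflect either rise or fall in cell number versus DMSO.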 The settings on record: primary human endothelial cells (HUVEC). The method, boiled down:
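Subconfluent HUVEC (3C system) cultured with chemical; relative cell number read at 48 h by sulforhodamine B total-protein staining (0.1% SRB after 10% TCA fixation, 560 nm). Bidirectional fit relative to DMSO.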

Read-out in test [4]: E-selectin (Homo sapiens) (UniProt P16581)
The test is described as follows: BSK_3C_Eselectin: BioMAP Diversity Plus: 3C Assay for Eselectin Biomarker Activity (AID 2283015).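 As to outcome: cell surface E-selectin protein quantified by ELISA 24 h after dosing.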 The settings on record: primary human endothelial cells (HUVEC); actives raise or lower the signal. The method, boiled down: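 Primary human umbilical vein endothelial cells (3C system) were dosed with chemical and cell-surface E-selectin measured by ELISA 24 h later. Bidirectional curve fitting used DMSO as negative control and baseline.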

Read-out in test [5]: Matrix Metallopeptidase 1 (MMP1), MMP1 (gene 4312)
The test is described as follows: BSK_BE3C_MMP1: BioMAP Diversity Plus: BE3C Assay for Matrix Metallopeptidase 1 (MMP1) Biomarker Activity (AID 2283024). The conditions noted are these: primary human bronchial epithelial cells; actives raise or lower the signal. Summed up: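 Human primary bronchial epithelial cells (BE3C system) dosed for 24 h; MMP-1 quantified by ELISA. Bidirectional fit against DMSO; cytotoxicity tracked in parallel cultures by SRB total-protein staining.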

Test [6] can be described thus: BSK_BE3C_SRB: Viability Assessment in the BioMAP Diversity Plus: BE3C Assay (AID 2283028).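 As to AC50: fitted both ways so AC50 may mark signal gain or loss versus DMSO.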 The settings on record: primary human bronchial epithelial cells. Summed up: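 Human primary bronchial epithelial cells were exposed to test chemicals for 24 h. Total protein in parallel cultures was then measured by staining with 0.1% sulforhodamine B after 10% TCA fixation, with absorbance read at 560 nm. Activity was fitted bidirectionally against DMSO.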

Read-out in test [7]: Thrombomodulin, THBD (gene 7056)
The test is described as follows: BSK_3C_Thrombomodulin: BioMAP Diversity Plus: 3C Assay for Thrombomodulin Biomarker Activity (AID 2283029). The settings on record: primary human endothelial cells (HUVEC); actives raise or lower the signal. The method, boiled down:
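Human umbilical vein endothelial cells were exposed to chemicals for 24 h; cell-surface thrombomodulin quantified by ELISA, with bidirectional fitting against DMSO baseline.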

Read-out in test [8]: Vascular cell adhesion molecule 1 (VCAM1), VCAM1 (gene 7412)
The test is described as follows: BSK_4H_VCAM1: BioMAP Diversity Plus: 4H Assay for Vascular cell adhesion molecule 1 (VCAM1) Biomarker Activity (AID 2283033). The settings on record: primary human endothelial cells (HUVEC); actives raise or lower the signal. The method, boiled down: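 Primary human umbilical vein endothelial cells, 4H stimulation system, treated for 24 h; cell-surface VCAM-1 quantified by ELISA. Bidirectional fitting against DMSO; cytotoxicity tracked by SRB total-protein staining in parallel cultures.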

Read-out in test [9]: Interferon-gamma inducible Protein 10 (IP10), CXCL10 (gene 3627)
The test is described as follows: BSK_BE3C_IP10: BioMAP Diversity Plus: BE3C Assay for Interferon-gamma inducible Protein 10 (IP10) Biomarker Activity (AID 2283034). The settings on record: primary human bronchial epithelial cells; actives raise or lower the signal. Summed up:
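Primary human bronchial epithelial cells, with IP-10 measured by ELISA 24 hours after chemical dosing. Bidirectional fit against DMSO; cytotoxicity checked by SRB total protein staining in parallel cultures.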

Read-out in test [10]: Monokine induced gamma interferon (MIG), CXCL9 (gene 4283)
The test is described as follows: BSK_BE3C_MIG: BioMAP Diversity Plus: BE3C Assay for Monokine induced gamma interferon (MIG) Biomarker Activity (AID 2283035). The conditions noted are these: primary human bronchial epithelial cells; actives raise or lower the signal. Summed up: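 ELISA read-out of MIG in human lung bronchial epithelial primary cultures, 24 h post-dosing. Bidirectional curve fit vs DMSO baseline.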

Read-out in test [11]: urokinase plasminogen activator (uPA), PLAU (gene 5328)
The test is described as follows: BSK_BE3C_uPA: BioMAP Diversity Plus: BE3C Assay for urokinase plasminogen activator (uPA) Biomarker Activity (AID 2283038).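 As to outcome: uPA protein level quantified by ELISA in cell cultures; uPA read one day after compound addition.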 The conditions noted are these: primary human bronchial epithelial cells; actives raise or lower the signal. The method, boiled down: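 Human primary bronchial epithelial cells were exposed to chemical for 24 h, then uPA levels were measured by ELISA. Responses were fitted bidirectionally against DMSO as negative control and baseline. Parallel SRB staining of total protein gauged overt cytotoxicity.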

Read-out in test [12]: Interleukin-6 (IL6), IL6 (gene 3569)
The test is described as follows: BSK_CASM3C_IL6: BioMAP Diversity Plus: CASM3C Assay for Interleukin-6 (IL6) Biomarker Activity for (AID 2283040). The conditions noted are these: primary human coronary artery smooth muscle cells; actives raise or lower the signal.

Read-out in test [13]: Human Leukocyte Antigen - DR isotype (HLADR), HLA-DRA (gene 3122)
The test is described as follows: BSK_CASM3C_HLADR: BioMAP Diversity Plus: CASM3C Assay for Human Leukocyte Antigen - DR isotype (HLADR) Biomarker Activity (AID 2283043).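 Also: cell-surface HLA-DR protein level quantified by ELISA.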 The conditions noted are these: primary human coronary artery smooth muscle cells; actives raise or lower the signal.

Read-out in test [14]: Low-density lipoprotein receptor (LDLR), LDLR (gene 3949)
The test is described as follows: BSK_CASM3C_LDLR: BioMAP Diversity Plus: CASM3C Assay for Low-density lipoprotein receptor (LDLR) Biomarker Activity (AID 2283045).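 Also: LDLR protein level on the cell surface quantified by ELISA.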 The conditions noted are these: primary human coronary artery smooth muscle cells; actives raise or lower the signal.

Read-out in test [15]: Monocyte Chemoattractant Protein-1 (MCP1), CCL2 (gene 6347)
The test is described as follows: BSK_CASM3C_MCP1: BioMAP Diversity Plus: CASM3C Assay for Monocyte Chemoattractant Protein-1 (MCP1) Biomarker Activity (AID 2283046).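 Also: MCP-1 level quantified by ELISA 24 h after dosing.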 The settings on record: primary human coronary artery smooth muscle cells; actives raise or lower the signal.

Test [16] in a line: BSK_CASM3C_Proliferation: Cell Proliferation Assessment in the BioMAP Diversity Plus: CASM3C Assay (AID 2283047).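 Also: sub-confluent cells exposed 48 h before staining; fitted both ways against DMSO so gain or loss of cell number.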 The settings on record: primary human coronary artery smooth muscle cells.
Read-out in test [17]: serum amyloid A (SAA), SAA1 (gene 6288)
The test is described as follows: BSK_CASM3C_SAA: BioMAP Diversity Plus: CASM3C Assay for serum amyloid A (SAA) Biomarker Activity (AID 2283049).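 Also: SAA protein level quantified by ELISA.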 The settings on record: primary human coronary artery smooth muscle cells; actives raise or lower the signal.

Read-out in test [18]: Tissue Factor, F3 (gene 2152)
The test is described as follows: BSK_CASM3C_TissueFactor: BioMAP Diversity Plus: CASM3C Assay for Tissue Factor Biomarker Activity (AID 2283052).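 Also: cell surface tissue factor protein level read by ELISA.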 The settings on record: primary human coronary artery smooth muscle cells; actives raise or lower the signal.

Read-out in test [19]: Interferon-gamma inducible Protein 10 (IP10), CXCL10 (gene 3627)
The test is described as follows: BSK_hDFCGF_IP10: BioMAP Diversity Plus: hDFCGF Assay for Interferon-gamma inducible Protein 10 (IP10) Biomarker Activity (AID 2283053). The settings on record: primary human foreskin fibroblasts; actives raise or lower the signal. The method, boiled down: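 Primary human foreskin fibroblasts exposed to chemicals for 24 h. IP-10 measured by ELISA; changes fitted bidirectionally against DMSO baseline.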

Read-out in test [20]: Epidermal growth factor receptor (EGFR), EGFR (gene 1956)
The test is described as follows: BSK_hDFCGF_EGFR: BioMAP Diversity Plus: hDFCGF Assay for Epidermal growth factor receptor (EGFR) Biomarker Activity (AID 2283057). The conditions noted are these: primary human foreskin fibroblasts; actives raise or lower the signal. Summed up:
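Primary human foreskin fibroblasts (hDFCGF system), sampled 24 h after dosing; EGFR quantified by ELISA. Bidirectional fit relative to DMSO baseline; SRB total-protein staining in parallel cultures for cytotoxicity.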

E-selectin (Homo sapiens), sequence (P16581 whole entry, looked up): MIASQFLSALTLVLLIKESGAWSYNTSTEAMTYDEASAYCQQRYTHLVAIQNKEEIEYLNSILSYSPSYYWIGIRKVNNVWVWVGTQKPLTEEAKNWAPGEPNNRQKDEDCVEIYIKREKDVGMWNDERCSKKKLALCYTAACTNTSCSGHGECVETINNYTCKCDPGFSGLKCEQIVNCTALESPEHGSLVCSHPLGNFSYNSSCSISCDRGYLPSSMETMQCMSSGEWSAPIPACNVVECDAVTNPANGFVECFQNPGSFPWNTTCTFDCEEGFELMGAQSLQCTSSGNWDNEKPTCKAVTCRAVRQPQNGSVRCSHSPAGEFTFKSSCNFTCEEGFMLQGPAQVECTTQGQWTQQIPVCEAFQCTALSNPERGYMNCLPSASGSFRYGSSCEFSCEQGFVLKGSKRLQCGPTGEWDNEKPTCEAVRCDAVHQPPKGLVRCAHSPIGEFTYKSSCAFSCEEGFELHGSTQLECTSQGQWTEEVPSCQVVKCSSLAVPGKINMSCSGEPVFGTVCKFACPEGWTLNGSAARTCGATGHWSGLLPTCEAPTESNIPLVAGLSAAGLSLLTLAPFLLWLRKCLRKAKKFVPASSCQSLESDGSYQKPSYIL

As a reminder, the AC50 is the concentration giving half of the maximal activity seen. Turning to `CCC(C)c1cc([N+](=O)[O-])cc([N+](=O)[O-])c1OC(=O)C=C(C)C` (centres undefined), the half-maximal activity concentration (AC50) in test [1] was 20 µM (active); in test [2] it was 30.4 µM (active); in test [3], 11.2 µM (active); in [4] it was 14.4 µM (active); in test [5], 34.2 µM (active); in test [6] it was 32.5 µM (active). In addition, the concentration at half-maximal activity (AC50) in test [8] was 9.17 µM (active); in test [9] it was 8.21 µM (active); in [10], 35.1 µM (active); in test [11], 31.9 µM (active); in [13], 5.31 µM (active); in test [14], 31.2 µM (active). The AC50 in test [16] is 36.2 µM (active); in [17], 20 µM (active); in test [18] it was 7.73 µM (active); in [19], 7.21 µM (active). The result in test [7], in test [12], in test [15] and in test [20] was inactive.

As to `O=c1c2ccccc2c(=O)c2c1cc(Cl)c1[nH]c3c([nH]c12)c(Cl)cc1c(=O)c2ccccc2c(=O)c13`, the result in [1], in [2], in [3], in [4], in [6] and in test [7] was inactive. Moreover, the result in test [8], in test [9], in test [10], in test [11], in test [12] and in test [13] was inactive. In addition, the result in test [14], in test [15], in test [16], in test [17], in test [18] and in [20] was inactive. Moreover, the values for the AC50 in test [5] and in test [19] were 20 µM (active) and 29 µM (active), respectively.

For `Nc1ccc(-c2ccc(N)c(N)c2)cc1N`, the outcome in test [1], in test [2], in test [3], in test [5], in test [6] and in [7] was inactive. Also, the outcome in test [8], in [9], in test [10], in [11], in test [12] and in [14] was inactive. The result in test [15], in test [16], in test [17], in [19] and in test [20] was inactive. The concentration at half-maximal activity (AC50) in test [4] is 8.29 µM (active); in test [18], 11.3 µM (active).

For `O=c1[nH]c(Cl)c(Cl)cc1Cl`, the result in test [1], in test [2], in [3], in [4], in [5] and in test [6] was inactive. Besides, the result in test [7], in [8], in test [9], in test [10], in test [11] and in test [12] was inactive. Besides, the result in test [13], in [14], in test [15], in test [16], in test [17] and in test [18] was inactive. Besides, the result in test [19] and in [20] was inactive.

With `CC(C)(C)C(=O)CCl`, the AC50 in [1] was 20 µM (active); in test [3] it was 16.9 µM (active); in test [4] it was 20 µM (active); in [8], 25.7 µM (active); in test [13] it was 4.45 µM (active); in [16], 20 µM (active). Further, the result in test [2], in [5], in test [6], in test [7], in test [9] and in test [10] was inactive. Besides, the outcome in test [11], in test [12], in test [14], in test [15], in test [17] and in test [18] was inactive. In addition, the outcome in test [19] and in test [20] was inactive.

Take `CCCOC(=O)c1ccccc1C(=O)OCCC`: the outcome in [1], in test [2], in test [3], in test [5], in test [6] and in [7] was inactive. Moreover, the outcome in [8], in test [9], in test [10], in [11], in test [12] and in test [13] was inactive. Further, the outcome in [14], in [15], in test [16], in [17], in test [18] and in [19] was inactive. Also, the outcome in test [20] was inactive. Also, the AC50 in [4] is 36.4 µM (active).
